Data on 68 sequences can be found in PubChem BioAssay AID1508600 (Functional Genomics Laboratory (NCATS/FGL), 2020).

Hit rate of the full screen: of about 53,000 sequences, about 3,700 (7%) were called active. The sample as a whole holds a higher share of actives than the screen did. Unmarked numbers belong to inactive results.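 Rule for the calls: active = gene knockdowns whose robust z-score for IL-1 alpha signal is at least 2 or at most -2, so actives lie on both sides; inactive = the rest.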

The nature of this assay: Components of the Cytosolic LPS Sensing Pathway: Gene Identification via Genome-wide siRNA Screen. The settings on record: RAW264.7 macrophages, IL-1a HTRF, actives lie on both sides, screened at 100 nM (by protocol), cells primed 5 h with Pam3CSK4 first. The text has this: Non-canonical inflammasome activation by cytosolic LPS is a critical component of the host response to Gram-negative bacterial infection, however we lack a comprehensive understanding of the cellular processes that control this pathway. Here we describe a genome-wide siRNA screen to identify genes regulating the mouse macrophage IL-1 alpha response to cytosolic LPS.
RAW264.7 cells were maintained in complete DMEM media, comprising DMEM with 4.5 g/L glucose, 10% FBS (Gemini Bio-Products, West Sacramento, CA), 2 mM Glutamine (Lonza) and 20 mM HEPES (Lonza), hereafter complete DMEM.
The RNAi screen was conducted in 384-well format using the Ambion Silencer Mouse Genome siRNA Library (#4391425), which consists of three unique, nonoverlapping, nonpooled siRNAs for each of 17,000 gene targets. siRNA reagents ([…]) were stamped into 384-well white flat-bottom microplates (Corning, 3570) using a Velocity11 VPrep liquid handling system (Agilent) integrated into a BioCel robotic platform (Agilent) in columns 1-22, leaving columns 23-24 empty for negative (Ambion, Negative control #1) and positive (mouse Casp4) controls, respectively. The median value of each plate's negative control column was used to normalize sample wells, and the positive control was used to assess transfection efficiency and assay performance.
Lipofectamine RNAiMAX Transfection Reagent ([…]; Invitrogen) was added in […] serum-free, antibiotic-free media to plate wells using a Thermo Scientific Matrix WellMate and Microplate Stacker. Plates were incubated for 45 min at room temperature to allow for the sufficient formation of siRNA-lipid complexes. Cells were seeded at a density of 1x10^4 cells per well in 20 microL media containing 20% (vol/vol) FBS without antibiotics. The final concentration of siRNA in each well was 100 nM. Cells were cultured for 48h at 37 degrees C in 5% CO2 before addition of […] of TLR ligand Pam3CSK4 for 5 hours. The medium was then removed, replaced with […] growth media and cell were transfected with […] of LipidA and TransIT-TKO (Mirus) for 24 hour. At the end of the LipidA treatment, […] of supernatant was transferred to a 384 Greiner Bio-one non-binding low volume plate and […] of IL-1a HTRF reagent (Cisbio, 62MIL1APEH) was added and incubated at room temperature overnight. The plates were read on an EnVision plate reader (PerkinElmer). Cell viability was measured by adding 20ul Cell Titer Glo to the original plate and running a luminescence read on the EnVision. The quantified IL-1a signal for each siRNA gene-targeted well was divided by the median of the negative control wells and multiplied by 100 to achieve a negative control normalized value for each well/siRNA. This normalized value was then used to generate a robust z-score by first taking the log of each value and then by subtracting the median and dividing by the […].
In general terms: Time-resolved FRET reads energy transfer from a long-lived donor to a nearby acceptor.
Regarding CCCUGUAUAUUGCAUUUCCTT against Pcdhb21, the z-score was 0.198.

Take GGAUAAGGUAGAAUUACUGTT against Slc26a4: the z-score is 3.06 (active).

As to GGAUCACAUGAAAGGAUUATT against Dclre1c, the z-score is -0.242.

As for GCACUUACUCUUCAACGGGTT against Yae1d1, the z-score is 1.87.

As for GGACCCAGAUGUGACUGAGTT against Svil, the z-score was 0.242.

As to GCCAGAAGACUGUAUACCATT against Rp9, the z-score is -0.0396.

With GCAUCGAAAAUCUUUCCAATT against Fibcd1, the z-score is 1.6.

As for GGUCUUCUACUCCUUCUCATT against Slc6a19, the z-score is -2.09 (active).

As to GGAAAUAUGGCAAGAAUUUTT against Rgs7, the z-score is 0.781.

Regarding GGCUUUGUAGAAAAUUCAUTT against Polr2a, the z-score is -2.15 (active).

As to GGCCUCUUUUGGUAUUCCATT against Zfp42, the z-score was 0.946.

For the sequence GGACCUGUGUGCUGAGUUGTT against Matn4, the z-score is -1.59.

For CGGCUCACUAGCAGUGUCUTT against Ppm1b, the z-score was -0.209.

As to CCAAUCUUCUCCUCAAGACTT against Olfr101, the z-score was -0.0712.

Turning to GGUCAGAGCUCUGGACAAATT against Hsd3b1, the z-score is 4.24 (active).

As for “GGCAUUAUCUACAUGCACATT against Olfr1287”, the z-score was 0.228.

Turning to CGUAGAAGAGUACAUGAUUTT against Pdcd10, the z-score was -0.526.

In the case of GGAUAGUUUGGUAAUGAAATT against Cds1, the z-score is -0.748.

For GCCGGACUUCCCAUCUGUUTT against Srebf1, the z-score was -0.784.

In the case of GGAAUUCCCAUUGGAAGAATT against Vmn1r232, the z-score is 0.0956.

For the sequence GCCAUACAUAAACUACAAUTT against Gulo, the z-score was -0.175.

For GCGUGCAGCCCUCAAUGAATT against Ppp2r5b, the z-score is 0.84.

In the case of GGAGCUACGAAGAGGAUCUTT against Wdr45b, the z-score was -2.69 (active).

Take CCUACAAGAACGAAGAUUUTT against Pla2g4d: the z-score is -1.67.

As for GCAUCACGGAUUCGAAUUGTT against Dgkz, the z-score was -1.25.

As for CAGGAAAUUAGCGAUGUGGTT against Abl2, the z-score is 0.206.

Consider GGGCAUCCUGGAUCAUCAUTT against Nlrp6, for which the z-score is -1.64.

GGCUUUUGGUCUGAGAUGCTT against Snf8: the z-score is -2.04 (active).

Take GCACUUCUUUGUGCAAAGCTT against Shfl: the z-score is -0.311.

As to CCGAAGCAUGAAGAAUCUATT against Tubd1, the z-score was 0.544.

For the sequence GGACAUUUUUAUGCACAAUTT against Il1rl2, the z-score is 1.76.

Regarding GCCGGAUGGCACAUUCGUATT against Cda, the z-score is -0.281.

For “GGAAAAAUCCAAGAAGCAATT against Zc3h11a”, the z-score is -1.09.

With GCUAAUAUGCCACUGCCCGTT against Pls3, the z-score is 1.55.

Consider CGGCACCUAUGAGUCUUACTT against Cyp4x1, for which the z-score is 2.13 (active).

With GGAGUGGUGUGUCAUUGAUTT against Impact, the z-score was -0.663.

In the case of CGAAAUGACAGUGUUAUUCTT against Mpl, the z-score was 0.185.

Consider CCGGAGUUGAAACCUAAAATT against Hmgn5, for which the z-score was 0.524.

In the case of GGACAGCUGGCUUCUAAAUTT against Lmntd1, the z-score was 0.137.

Consider GCUAAGGUCUUACUCCUGGTT against Cdca4, for which the z-score was 1.13.

In the case of GGACACAUGGUGUUGACCATT against Parp12, the z-score is 0.0379.

Regarding GGUGGUGUUAAAAUAUACUTT against Gnl3, the z-score is 3.07 (active).

For GCUCCACACUACGUGUCAUTT against Olfr476, the z-score was 1.66.

As to GGUUUUCACUAUUUCAACUTT against Olfr187, the z-score is -1.06.

GGAUCAACGAGGUAAAGUCTT against Itga8: the z-score was 0.101.

GGAGCUGAAUGUCUGUAGCTT against Mzt2: the z-score is -1.31.

As for CCUUGGUGGUCUGAAAUAATT against Cyp4a31, the z-score was -0.159.

For the sequence CCUAAAUUUGACUGUGCCUTT against Nudt10, the z-score was 2.13 (active).

On to GGGUGUCAUAUAUAUUGCUTT against Gpr83, for which the z-score is 0.889.

GGCUUUCACCUUAAUUGAUTT against Fntb: the z-score was -0.296.

For GGCCGUAAUAUCUCCUCCUTT against Krt13, the z-score is 1.41.

GGUCAAGAGGGAAAACUUUTT against Ctps: the z-score was 0.0558.

Consider GGCAUGUUUCUUGACUUAATT against Coil, for which the z-score is 0.122.

As for GGAACACUGGGAACGUAUCTT against Ifnk, the z-score is 0.00139.

Consider GGAUUAGUGCAGGAAUCAATT against Rel, for which the z-score was 0.922.

In the case of GGAAAUUGUUGUUUCCCGUTT against Sf3b3, the z-score is -1.45.

Regarding GGAUGAUGAGAGAAACAAATT against Jak1, the z-score is 3.78 (active).

Take CCGUCGUCCUAGAAAAACCTT against Nsun7: the z-score was -1.18.

As to GGAUGAAGUUCUUUUUCAATT against Pdcd11, the z-score is 2.28 (active).

With CGAUGUGACUAUUUGUUGATT against Snx11, the z-score is 0.425.

Take GCUUUCCUAGACAAUCUAUTT against Arhgap19: the z-score is 0.0654.

Take GCAAAGCCCUAUUCCUAAUTT against Vmn2r42: the z-score was 1.21.

Turning to GGAUGAAUAAGGACAGAUUTT against Phospho2, the z-score was 0.335.

With GGUGUCCACGGUGGUUUGATT against Pfn1, the z-score is -0.268.

GCUUUAAUUGUGAAAGCACTT against Miga1: the z-score is -2.26 (active).

On to GUCAUGAGAUUGAAUACAATT against Olfr569, for which the z-score is -0.0298.

For GGUCUACAGCUACCUGAAUTT against Npc2, the z-score was 0.105.

For GGACAAGCAAGGUCAAUCATT against Taar1, the z-score is -1.11.
